Records with an inconclusive call do not appear. Some compounds were tested as several samples or in several runs, with calls that do not always agree. Activity calls are given as the source filed them. Rule for the calls, unless noted: active = hit-call score of the fitted dose curve at least 0.9, where 1 is the maximum; inconclusive = response in the unintended direction; inactive = score below 0.9.

Assay [1] in a line: ATG_GAL4_TRANS: Attagene TRANS-FACTORIAL HepG2 Assay for GAL4 (Internal Marker) (AID 2282976). The settings on record: HepG2 Attagene TRANS GAL4 internal marker reporter. Summed up: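 Liver HepG2 line bearing multiplexed GAL4-UAS reporter constructs; 24 h chemical treatment. Transcripts were quantified as fluorescent fragments on capillary electrophoresis after RT-PCR and HpaI cut, with activity fitted upward from DMSO.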

Assay [2] in a line: BSK_3C_TissueFactor: BioMAP Diversity Plus: 3C Assay for Tissue Factor Biomarker Activity (AID 2282997; active = hit-call score of the fitted dose curve at least 0.9, where 1 is the maximum; inactive = score below 0.9). The settings on record: BioMAP 3C HUVEC, tissue factor biomarker readout; actives raise or lower the signal. Summed up: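 In this endothelial system, HUVEC are treated for 24 h and Tissue Factor is assessed by ELISA, normalised to DMSO.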
The nature of assay [3]: BSK_3C_uPAR: BioMAP Diversity Plus: 3C Assay for Urokinase-type plasminogen activator receptor (uPAR) Biomarker Activity (AID 2282998; active = hit-call score of the fitted dose curve at least 0.9, where 1 is the maximum; inactive = score below 0.9). The settings on record: BioMAP 3C HUVEC, uPAR biomarker ELISA; actives raise or lower the signal. Summed up: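 Dose primary human umbilical vein endothelial cells, incubate 24 h, measure cell-surface uPAR by ELISA, then fit the signal in both directions against the DMSO negative control.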
(In general: ELISA stands for enzyme-linked immunosorbent assay.)

Assay [4] in a line: BSK_4H_Eotaxin3: BioMAP Diversity Plus: 4H Assay for Eotaxin 3 Biomarker Activity (AID 2283000; active = hit-call score of the fitted dose curve at least 0.9, where 1 is the maximum; inactive = score below 0.9;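 for outcome: CCL26 protein level quantified by ELISA in parallel with SRB cytotoxicity check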). The settings on record: primary human endothelial cells (HUVEC); actives raise or lower the signal. In short, it runs like this: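 ELISA quantitation of CCL26 (Eotaxin-3) protein from chemically dosed human vascular endothelial cells at 24 h; increases and decreases both scored relative to DMSO-treated baseline.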

Read-out in assay [5]: Interleukin-1 alpha (IL1a), IL1A (gene 3552)
Briefly: BSK_BE3C_IL1a: BioMAP Diversity Plus: BE3C Assay for Interleukin-1 alpha (IL1a) Biomarker Activity (AID 2283016; active = hit-call score of the fitted dose curve at least 0.9, where 1 is the maximum; inactive = score below 0.9). The settings on record: primary human bronchial epithelial cells; actives raise or lower the signal. In short, it runs like this: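 ELISA read-out of IL-1a from human lung bronchial epithelial primary cells, 24 h post-dose. Gain or loss of signal fitted relative to DMSO negative control.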

Read-out in assay [6]: Monocyte Chemoattractant Protein-1 (MCP1), CCL2 (gene 6347)
Briefly: BSK_3C_MCP1: BioMAP Diversity Plus: 3C Assay for Monocyte Chemoattractant Protein-1 (MCP1) Biomarker Activity (AID 2283017; active = hit-call score of the fitted dose curve at least 0.9, where 1 is the maximum; inactive = score below 0.9). The settings on record: primary human endothelial cells (HUVEC); actives raise or lower the signal. Summed up: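 Using human vascular primary endothelium, researchers measured MCP-1 by ELISA 24 h after treatment, with DMSO serving as negative control for bidirectional fitting.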

Read-out in assay [7]: Interleukin-8 (IL8), CXCL8 (gene 3576)
Briefly: BSK_3C_IL8: BioMAP Diversity Plus: 3C Assay for Interleukin-8 (IL8) Biomarker Activity (AID 2283020; active = hit-call score of the fitted dose curve at least 0.9, where 1 is the maximum; inactive = score below 0.9). To be noted: primary human endothelial cells (HUVEC); actives raise or lower the signal. Summed up: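 HUVEC, 3C stimulation; 24 h compound exposure; IL-8 read by ELISA; gain or loss of signal fitted relative to DMSO control.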

Read-out in assay [8]: Monokine induced gamma interferon (MIG), CXCL9 (gene 4283)
The assay can be described thus: BSK_3C_MIG: BioMAP Diversity Plus: 3C Assay for Monokine induced gamma interferon (MIG) Biomarker Activity (AID 2283021; active = hit-call score of the fitted dose curve at least 0.9, where 1 is the maximum; inactive = score below 0.9;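 for AC50: MIG protein level measured by immunoassay in the treated endothelial cultures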). The settings on record: primary human endothelial cells (HUVEC); actives raise or lower the signal. In short, it runs like this:
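HUVEC, 3C system; 24 h chemical exposure; MIG by ELISA; bidirectional fit vs DMSO baseline.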

The target of assay [9] is Estrogen receptor beta (Homo sapiens) (UniProt Q92731). Briefly: OT_ER_ERbERb_0480: Odyssey Thera (OT) 8-hour HEK293T Protein-Complementation Assay for Estrogen Receptor-beta/-beta Homodimer (AID 2283357).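 Note: active means signal gain over DMSO baseline.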 Summed up:
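Homodimerization of ER-beta LBD measured by protein-fragment complementation in HEK293T; 8 h dosing; fixed, Draq5 counterstain; fluorescence intensity gain over DMSO baseline, positive fitting direction; laser scanning cytometry.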

Assay [10] shares this target. The assay can be described thus: OT_ER_ERbERb_1440: Odyssey Thera (OT) 24-hour HEK293T Protein-Complementation Assay for Estrogen Receptor-beta/-beta Homodimer (AID 2283380).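 Note: scored as signal increase over DMSO baseline for both agonists and antagonists.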 In short, it runs like this: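 HEK293T cells stably expressing ER beta LBD (aa 310-547) homodimer fragment-complementation reporter, dosed 24 h. Cells formaldehyde-fixed, Draq5-stained; gain in nuclear (agonist) or nuclear plus cytoplasmic (antagonist) fluorescence versus DMSO read by laser scanning cytometry.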

Assay [11] deals with Retinoic acid receptor RXR-alpha (Homo sapiens) (UniProt P19793). The assay can be described thus: OT_NURR1_NURR1RXRa_0480: Odyssey Thera (OT) 8-hour HEK293T Protein Complementation Assay for Nurr1/retinoid X receptor (RXR) (AID 2283385). Summed up:
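Read-out: fluorescence from protein-fragment complementation between Nurr1 and RXRα in human HEK293T cells, 8 h after dosing. DMSO served as negative control; increased signal counted as activity.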

For assay [12], the target named is Peroxisome proliferator-activated receptor gamma (Homo sapiens) (UniProt P37231). The assay can be described thus: OT_PPARg_PPARgSRC1_0480: Odyssey Thera (OT) 8-hour Protein-Complementation Assay for Peroxisome Proliferator-activated Receptor Gamma / SRC-1 Co-activator (AID 2283387).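 Note: nuclear to cytoplasmic split Venus YFP fluorescence ratio reporting PPARg SRC-1 interaction.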 In short, it runs like this:
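HEK293T transiently transfected with PPARg and SRC-1 fused to Venus YFP fragments, compounds 8 h at 37C. Fixed, Draq5-stained cells imaged; nuclear/cytoplasmic 488 nm fluorescence ratio over at least 350 cells per image; gain fitted versus DMSO.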

Assay [13] has the same target. The assay can be described thus: OT_PPARg_PPARgSRC1_1440: Odyssey Thera (OT) 24-hour Protein-Complementation Assay for Peroxisome Proliferator-activated Receptor Gamma/ SRC-1 Co-activator (AID 2283388). In short, it runs like this: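 Cells carrying the PPARg/SRC-1 fragment-complementation reporter receive compound for 24 hours, are fixed and counterstained with Draq5, then imaged. Increased nuclear relative to cytoplasmic YFP fluorescence above DMSO baseline indicates binding activity.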

The nature of assay [14]: ACEA_AR_agonist_AUC_viability: ACEA Biosciences xCELLigence Real-Time Cell Analysis on Androgen Receptor Agonism for Viability (AID 2283775).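 For AC50: viability read 80 hours after compound addition.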 In short, it runs like this: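 Viability endpoint from xCELLigence impedance in 22Rv1 prostate cells at 80 h. Eight-point series, 100 uM maximum final.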
The nature of assay [15]: ACEA_AR_antagonist_AUC_viability: ACEA Biosciences xCELLigence Real-Time Cell Analysis on Androgen Receptor Antagonism for Viability (AID 2283776).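 Note: area under impedance growth curve at 80 h after dosing as viability; hits lower the growth signal relative to DMSO meaning cytotoxicity.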 Summed up: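 22Rv1 human prostate cancer cells were seeded on electrode plates, monitored overnight, then exposed to eight 1:4 dilutions from 100 uM final. Impedance-based growth kinetics at 80 h gave an AUC viability endpoint normalized to DMSO.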

The nature of assay [16]: ATG_ERE_CIS: Attagene CIS-FACTORIAL HepG2 Assay for Estrogen Response Element (ERE) (AID 2282940; active = hit-call score of the fitted dose curve at least 0.9, where 1 is the maximum; inactive = score below 0.9). The settings on record: HepG2 ERE cis-reporter, Attagene RNA transcript; actives raise or lower the signal. In short, it runs like this: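 Cells used were human hepatoma HepG2, transfected with multiple reporter transcription units under cis-regulatory promoters. Reporter mRNA, read 24 h post-dosing via fluorescent RT-PCR products on capillary electrophoresis, was fitted bidirectionally relative to DMSO.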

The target in assay [17] is Bile acid receptor (Homo sapiens) (UniProt Q96RI1). The assay can be described thus: ATG_FXR_TRANS: Attagene TRANS-FACTORIAL HepG2 Assay for Farnesoid X Receptor (FXR) (AID 2282979).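 Note: hits raise reporter mRNA above DMSO so AC50 marks FXR activation.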 To be noted: HepG2 Attagene TRANS FXR-GAL4 reporter transcription. Summed up: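 After 24 h chemical treatment of transfected HepG2 cells, GAL4-UAS reporter transcripts driven by an exogenous FXR-GAL4 fusion were measured by RT-PCR and capillary electrophoresis. Increases over DMSO were fitted.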

For assay [18], the target named is Oxysterols receptor LXR-beta (Homo sapiens) (UniProt P55055). The assay can be described thus: ATG_LXRb_TRANS: Attagene TRANS-FACTORIAL HepG2 Assay for human Liver X Receptor beta (LXRb) (AID 2282981). To be noted: HepG2 Attagene TRANS GAL4-LXRb reporter, mRNA. Summed up: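 Readout: fluorescent reporter mRNA fragments resolved by capillary electrophoresis after RT-PCR. System: transiently transfected human HepG2, exogenous LXRb-Gal4 chimera driving GAL4-UAS reporter, 24 h dosing. Activity fitted upward against DMSO baseline.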

The target in assay [19] is human Thyroid Receptor alpha (THRa1), THRA (gene 7067) (UniProt P10827). Briefly: ATG_THRa1_TRANS: Attagene TRANS-FACTORIAL HepG2 Assay for human Thyroid Receptor alpha (THRa1) (AID 2283014). Summed up:
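Measured here is mRNA from a GAL4-UAS reporter in transfected HepG2 cells carrying a Gal4-fused receptor, 24 h post-dose. DMSO served as negative control and baseline.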

Assay [20] addresses Retinoic acid receptor RXR-alpha (Homo sapiens) (UniProt P19793). The assay can be described thus: OT_NURR1_NURR1RXRa_1440: Odyssey Thera (OT) 24-hour HEK293T Protein Complementation Assay for Nurr1/retinoid X receptor (RXR) (AID 2283386). In short, it runs like this:
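Fluorescence PCA read-out; HEK293T; 24 h post-dose; bait/prey fused to reporter fragments; gain-of-signal fit vs DMSO negative control.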

Oxysterols receptor LXR-beta (Homo sapiens), sequence (P55055 whole entry, looked up, the tested form may be a part): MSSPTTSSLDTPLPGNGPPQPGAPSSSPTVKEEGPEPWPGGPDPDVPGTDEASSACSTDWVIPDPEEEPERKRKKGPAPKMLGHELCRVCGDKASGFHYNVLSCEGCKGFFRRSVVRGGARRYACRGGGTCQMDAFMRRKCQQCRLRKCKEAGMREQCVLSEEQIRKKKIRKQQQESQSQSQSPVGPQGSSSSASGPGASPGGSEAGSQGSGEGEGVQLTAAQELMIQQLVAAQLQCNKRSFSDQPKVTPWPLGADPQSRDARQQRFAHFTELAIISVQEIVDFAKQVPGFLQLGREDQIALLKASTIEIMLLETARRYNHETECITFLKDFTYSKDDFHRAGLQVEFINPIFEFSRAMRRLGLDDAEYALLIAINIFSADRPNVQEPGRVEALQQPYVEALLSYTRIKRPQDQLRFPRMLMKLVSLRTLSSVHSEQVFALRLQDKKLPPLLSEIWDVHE
Peroxisome proliferator-activated receptor gamma (Homo sapiens), sequence (P37231 whole entry, looked up, the tested form may be a part): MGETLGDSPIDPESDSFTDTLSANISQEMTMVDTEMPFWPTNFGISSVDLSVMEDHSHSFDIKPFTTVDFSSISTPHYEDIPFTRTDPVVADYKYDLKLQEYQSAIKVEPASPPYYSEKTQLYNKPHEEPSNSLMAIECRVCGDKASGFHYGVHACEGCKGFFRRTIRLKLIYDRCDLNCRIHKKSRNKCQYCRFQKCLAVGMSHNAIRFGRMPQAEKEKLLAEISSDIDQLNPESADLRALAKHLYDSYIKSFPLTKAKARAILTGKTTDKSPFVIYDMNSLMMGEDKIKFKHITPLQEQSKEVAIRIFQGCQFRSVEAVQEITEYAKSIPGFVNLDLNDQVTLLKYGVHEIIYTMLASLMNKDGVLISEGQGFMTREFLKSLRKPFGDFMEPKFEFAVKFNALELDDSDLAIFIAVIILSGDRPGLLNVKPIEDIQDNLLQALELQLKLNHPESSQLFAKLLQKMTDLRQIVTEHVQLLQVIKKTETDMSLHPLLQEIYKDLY
Bile acid receptor (Homo sapiens), sequence (Q96RI1 whole entry, looked up, the tested form may be a part): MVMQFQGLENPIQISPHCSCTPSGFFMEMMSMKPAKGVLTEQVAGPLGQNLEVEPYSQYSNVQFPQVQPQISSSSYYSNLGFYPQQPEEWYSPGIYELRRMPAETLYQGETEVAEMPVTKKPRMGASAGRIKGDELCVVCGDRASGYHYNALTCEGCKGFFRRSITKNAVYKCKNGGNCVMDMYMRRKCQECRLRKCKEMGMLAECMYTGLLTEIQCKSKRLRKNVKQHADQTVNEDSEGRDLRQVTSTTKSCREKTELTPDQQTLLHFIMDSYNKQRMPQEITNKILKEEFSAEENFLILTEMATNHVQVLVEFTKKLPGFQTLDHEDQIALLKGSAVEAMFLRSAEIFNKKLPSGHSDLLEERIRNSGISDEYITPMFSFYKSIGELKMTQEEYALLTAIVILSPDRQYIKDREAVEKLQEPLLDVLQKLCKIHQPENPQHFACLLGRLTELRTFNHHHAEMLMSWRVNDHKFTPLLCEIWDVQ
Estrogen receptor beta (Homo sapiens), sequence (Q92731 whole entry, looked up, the tested form may be a part): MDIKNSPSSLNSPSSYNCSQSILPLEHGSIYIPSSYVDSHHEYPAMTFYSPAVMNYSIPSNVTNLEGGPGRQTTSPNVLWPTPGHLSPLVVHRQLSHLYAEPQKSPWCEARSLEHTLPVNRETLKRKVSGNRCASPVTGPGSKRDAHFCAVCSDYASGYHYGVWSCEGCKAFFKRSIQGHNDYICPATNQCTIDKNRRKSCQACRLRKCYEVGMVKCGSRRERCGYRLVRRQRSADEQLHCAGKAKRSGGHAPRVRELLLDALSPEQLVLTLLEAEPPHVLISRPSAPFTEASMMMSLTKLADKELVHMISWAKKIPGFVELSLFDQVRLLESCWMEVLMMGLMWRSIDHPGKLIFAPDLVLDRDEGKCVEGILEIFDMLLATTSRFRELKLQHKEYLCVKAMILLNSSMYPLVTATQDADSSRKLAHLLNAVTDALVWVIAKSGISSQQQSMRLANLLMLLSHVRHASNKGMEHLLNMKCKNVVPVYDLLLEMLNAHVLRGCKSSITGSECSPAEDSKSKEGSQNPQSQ
Retinoic acid receptor RXR-alpha (Homo sapiens), sequence (P19793 whole entry, looked up, the tested form may be a part): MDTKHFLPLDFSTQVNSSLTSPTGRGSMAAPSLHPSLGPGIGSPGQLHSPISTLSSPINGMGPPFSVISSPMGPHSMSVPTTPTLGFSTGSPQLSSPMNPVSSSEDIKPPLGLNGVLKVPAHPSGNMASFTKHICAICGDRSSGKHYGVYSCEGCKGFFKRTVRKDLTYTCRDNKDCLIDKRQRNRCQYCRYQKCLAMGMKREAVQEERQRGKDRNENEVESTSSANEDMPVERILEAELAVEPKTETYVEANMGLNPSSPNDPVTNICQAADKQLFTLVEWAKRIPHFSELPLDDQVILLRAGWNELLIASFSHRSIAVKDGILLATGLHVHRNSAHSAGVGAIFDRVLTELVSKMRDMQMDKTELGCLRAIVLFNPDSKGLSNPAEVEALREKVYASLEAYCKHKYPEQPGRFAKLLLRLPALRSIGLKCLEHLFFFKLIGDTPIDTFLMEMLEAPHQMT
human Thyroid Receptor alpha (THRa1), THRA (gene 7067), sequence (P10827 whole entry, looked up, the tested form may be a part): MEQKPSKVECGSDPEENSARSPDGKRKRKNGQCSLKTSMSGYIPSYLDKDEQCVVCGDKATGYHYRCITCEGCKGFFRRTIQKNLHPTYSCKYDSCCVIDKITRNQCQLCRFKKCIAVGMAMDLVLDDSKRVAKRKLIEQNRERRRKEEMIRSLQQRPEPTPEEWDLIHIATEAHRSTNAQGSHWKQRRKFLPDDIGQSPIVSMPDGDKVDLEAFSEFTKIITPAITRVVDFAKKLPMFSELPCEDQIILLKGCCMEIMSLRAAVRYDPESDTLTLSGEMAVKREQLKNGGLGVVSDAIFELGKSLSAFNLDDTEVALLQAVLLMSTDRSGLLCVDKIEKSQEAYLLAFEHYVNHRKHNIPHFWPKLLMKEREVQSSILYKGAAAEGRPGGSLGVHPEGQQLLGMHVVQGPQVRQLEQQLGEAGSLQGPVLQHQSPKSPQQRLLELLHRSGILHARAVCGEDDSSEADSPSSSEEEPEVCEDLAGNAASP

For orientation: AC50 means the midpoint of the concentration-response curve, whichever way the signal moves. With `CC1(C)[C@H](C(=O)O[C@H](C#N)c2cccc(Oc3ccccc3)c2)[C@@H]1C=C(Br)Br`, the molecule was called inactive in assay [1], in assay [2], in assay [3], in assay [4], in assay [5] and in assay [6]. Besides, the outcome in assay [7], in [8], in [9], in assay [10], in [11] and in [12] was inactive. The call in assay [13], in assay [14] and in assay [15] was inactive. Also, the half-maximal activity concentration (AC50) was 0.0401 µM (active) in [3], 0.3 µM (active) in assay [4], 50 µM (active) in [14] and 50 µM (active) in [15].

Take `CCC(C)c1cc([N+](=O)[O-])cc([N+](=O)[O-])c1OC(=O)C=C(C)C` (centres undefined): the AC50 is 9.89 µM (active) in assay [2]; 7.18 µM (active) in [3]; 6.83 µM (active) in [4]; 20.9 µM (active) in assay [5]; 12.8 µM (active) in [6]; 0.00641 µM (active) in [7]. For the same molecule, the AC50 in assay [8] is 35.3 µM (active).

`O=c1c2ccccc2c(=O)c2c1cc(Cl)c1[nH]c3c([nH]c12)c(Cl)cc1c(=O)c2ccccc2c(=O)c13`: the molecule was called inactive in assay [16], in [17], in assay [3], in [5], in assay [6] and in [7]. Further, the outcome in assay [8] was inactive. Also, the half-maximal activity concentration (AC50) in [2] was 15.8 µM (active); in assay [4] it was 24.8 µM (active).

`Nc1ccc(-c2ccc(N)c(N)c2)cc1N`: the molecule was called inactive in assay [17], in assay [18], in assay [3], in assay [4], in [5] and in [6]. Also, the outcome in assay [7] and in [8] was inactive. In addition, in [2], the AC50 is 5.26 µM (active).

For the molecule `Cc1ccc(C)c2ccccc12`, the call in assay [18], in [19], in assay [9], in assay [10], in assay [11] and in [12] was inactive. The molecule was called inactive in assay [13] and in assay [14].

Take `O=[N+]([O-])c1cc(C(F)(F)F)c(Cl)c([N+](=O)[O-])c1Cl`: the molecule was called inactive in assay [16], in [18] and in assay [19]. For the same molecule, the concentration at half-maximal activity (AC50) in assay [17] is 53.3 µM (active).

On to `COc1cc(OC)nc(Oc2cccc(Oc3nc(OC)cc(OC)n3)c2C(=O)O)n1`, for which the outcome in assay [1], in [17], in assay [18], in assay [9], in assay [10] and in [11] was inactive. Moreover, the molecule was called inactive in assay [20], in assay [12], in [13], in assay [14] and in [15].

In the case of `[CH3][Sn]([CH3])([Cl])[Cl]`, the call in assay [18], in assay [11], in assay [12], in assay [13], in assay [14] and in assay [15] was inactive. Besides, the half-maximal activity concentration (AC50) in assay [20] was 82.1 µM (active).

For the origin of these results see PubChem BioAssay (EPA / NIEHS).
